Where “and” joins values, the source holds several entries; their conditions need not be identical. Equal values may be shown once. Inconclusive results are not listed. Calls of active or inactive are those of the source. Unless noted, the call rests on the fitted dose curve; in most records, active means well fitted curve in the direction sought with a large enough effect; inconclusive means small, poorly fitted or top-dose-only effect, or another doubt; inactive means no such curve, though single readings can be large; an effect the other way counts as inactive or inconclusive.
Legend:
[1] = Cell Viability - SH-SY5Y (AID 544); conditions: SH-SY5Y neuroblastoma cell viability; viability change, negative = cytotoxic: at 92.2 µM (top of the series);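 further: cells exposed to compound for 40 hours; nearly all actives have a fitted effect of over 55% in size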; further: potency means the concentration at half of the fitted maximal effect;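 on viability change, negative = cytotoxic: 0% = DMSO alone and -100% = 100 µM tamoxifen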
In short: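 Cytotoxicity is scored as a concentration-dependent fall in intracellular ATP in human SH-SY5Y cells treated 40 hr in complete culture medium. Potency is expressed as AC50 from a Hill equation fit.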

[2] = Cell Viability - Mesenchymal (AID 546);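 further: cells exposed to compound for 40 hours before reading; 0% = DMSO only and -100% = 100 µM tamoxifen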
In short: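 Normal human renal glomerulus-derived kidney mesenchymal cells, 1000 per well in complete medium, were treated with compounds for 40 hr at 37 °C. Viability was read as intracellular ATP by CellTiter-Glo luminescence; AC50 values came from Hill-equation fits of qHTS concentration-response data.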

[3] = Cellular Toxicity (caspase-3) HUV-EC-C (AID 656);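 further: 0% = DMSO basal and 100% = 100 µM tamoxifen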
In short: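 Luminescent Caspase-Glo 3/7 readout after 16 h, 37 °C compound exposure of HUV-EC-C endothelial cells, 1000 per well, complete medium. AC50 derived by Hill fitting, with DMSO as baseline and 100 uM tamoxifen as full activation.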

[4] = Cellular Toxicity (caspase-3) SHSY5Y (AID 657)
In short: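 Luminescent Caspase-Glo 3/7 read-out, 1 hr room temperature, follows 16 hours of compound treatment of SH-SY5Y cells at 37 °C. Normalization: DMSO basal, 10 uM staurosporine as 100%; AC50 values from Hill-equation concentration-response fits.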

[5] = Cellular Toxicity (caspase-3) H-4-II-E (AID 663); conditions: Potency: caspase-3 activation;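 further: cells exposed to compound for 16 hr before readout; 0% = DMSO basal and 100% = 100 µM tamoxifen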
In short: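 Luminescence from caspase-cleaved aminoluciferin substrate, read 20 min after reagent addition, reports caspase 3/7 activation in rat H-4-II-E cells after 16 hr compound exposure. Normalized to DMSO (basal) and 100 uM tamoxifen (100%); AC50 from Hill fits.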

[6] = molecular target: Cytochrome P450 3A4 (Homo sapiens) (UniProt P08684); assay: qHTS Assay for Inhibitors and Substrates of Cytochrome P450 3A4 (AID 884); further: nearly all actives have a fitted effect of over 50% in size; further: potency means the concentration at half of the fitted maximal effect
In short: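 20 nM human CYP3A4 with 25 uM Luciferin-PPXE (at KM) in 200 mM KPO4, preincubated 10 min with compound; NADPH regeneration started a 60 min RT reaction. Luciferin detected by luminescence, normalized to 57 uM ketoconazole as full inhibition.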

[7] = MultiTox-Fluor Cytotoxicity Assay - LYMP1-001 - Live Cells (AID 947);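 further: 0% = DMSO only and full inhibition = tetraoctylammonium bromide control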
[8] = Cell Viability - LYMP1-002 - Assay at 16 hr (AID 948);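 further: 0% = DMSO alone and full effect = 92 µM tetraoctylammonium bromide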
In short: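 ATP luminescence (CellTiter-Glo) was measured after 16 hr compound exposure at 37 C of 2500 lymphoblastoid LYMP1-002 cells per well. Concentration-response curves were fitted with the Hill equation to give AC50.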

[9] = MultiTox-Fluor Cytotoxicity Assay - LYMP1-002 - Live Cells (AID 955); further: on the % scale 0 is the no-effect control and ±100 the full control effect
In short: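 Cytotoxicity in the human lymphoblastoid line LYMP1-002 is measured as loss of live-cell protease activity after 16 h treatment in complete culture medium. AC50 is derived from Hill-equation fits of qHTS concentration-response data.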

[10] = Cell Viability - LYMP2-005 (AID 967);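 further: plate controls were DMSO only for no effect and 92 µM tetraoctylammonium bromide control for full effect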
In short: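 LYMP2-005 human lymphoblastoid cells (2500/well) were treated with compounds for 24 h at 37 C. Intracellular ATP was then measured by CellTiter-Glo luminescence after 30 min at room temperature. AC50 values came from Hill-equation fits of qHTS concentration-response data.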

[11] = Cell Viability - LYMP2-017 (AID 972); further: on the % scale 0 is the no-effect control and ±100 the full control effect; nearly all actives have a fitted effect of over 55% in size
In short: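 Steps: plate 2500 lymphoblastoid cells per well; incubate 5 hr at 37 C; add compound across a concentration series and incubate 24 hr at 37 C; add CellTiter-Glo and read luminescence after 30 min at room temperature; fit Hill curves for AC50.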

[12] = Cell Viability - LYMP2-002 (AID 977);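 further: plate controls were DMSO only for no effect and 92 µM tetraoctylammonium bromide for full effect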
In short: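 Luminescent ATP readout (CellTiter-Glo, 30 min room temperature) after 24 h compound exposure at 37 C of a human lymphoblastoid line, 2500 cells/well. AC50 values derived by standard Hill fitting of qHTS concentration-response data.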

[13] = qHTS assay for small molecule disruptors of the mitochondrial membrane potential - 1 hr assay (AID 651754; calls by dose curve; further: nearly all actives have a fitted effect of over 35% in size; further: potency means the concentration at half of the fitted maximal effect)
In short: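 Steps: seed HepG2 cells and let attach overnight; pin-transfer compound or vehicle; incubate 1 hr at 37C; add Mito-MPS dye for 30 min; read two-channel fluorescence for monomer and aggregate forms.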

[14] = qHTS assay for small molecule disruptors of the mitochondrial membrane potential - 5 hr assay (AID 651755; calls by dose curve; further: on the % scale 0 is the no-effect control and ±100 the full control effect; nearly all actives have a fitted effect of over 40% in size)
In short: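 HepG2 cells, attached overnight at 37C, were exposed to compound or DMSO for 5 hr at 37C, 5% CO2. Mito-MPS dye was then added for 30 min, and fluorescence read at 490/535 nm (monomers) and 540/590 nm (aggregates).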

[15] = molecular target: Tumor necrosis factor (Homo sapiens) (UniProt P01375); assay: qHTS assay to identify small molecules that stimulate Tumor Necrosis Factor-alpha (TNF-alpha) secretion (AID 651757; active means well fitted curve in the direction sought with a large enough effect in the signal ratio; the % refers to the signal ratio; further: 0% is about no effect)
In short: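 Secreted TNF-alpha from compound-treated THP-1 cells (17 hrs, 37 C) was quantified with a homogeneous time-resolved fluorescence antibody assay.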

[16] = qHTS assay for environmental chemicals that activate the Aryl hydrocarbon Receptor (AhR) signaling pathway (AID 651777); conditions: 1A2-DRE human hepatoma cells, luciferase, 24 h; activation: hits give high values; further: % of control where 0% means no effect; nearly all actives have a fitted effect of over 15% in size
In short: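 Human hepatoma 1A2-DRE cells, stably carrying a dioxin response element and CYP1A2 promoter driving luciferase, were exposed to compounds for 24 hr at 37 C and 5% CO2. Luciferase signal was then read after 30 min One-Glo at room temperature.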

[17] = molecular target: Nuclear receptor subfamily 1 group I member 2 (Rattus norvegicus) (UniProt Q9R1A7); assay: qHTS assay for small molecule activators of the rat pregnane X receptor (rPXR) signaling pathway (AID 651751; call rule not given here; further: 0% is about no effect); conditions: rPXR reporter cells, luciferase (One-Glo), 24 h
[18] = Cellular Toxicity (caspase-3) Mesangial (AID 660);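 further: combined caspase 3 and 7 activity read by Caspase-Glo luminescence; cells exposed to compound for 16 h before the caspase read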
In short: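 Concentration-response qHTS: compound-induced rise in caspase 3/7 luminescence in human mesangial cells after 16 h, normalized to DMSO and 100 uM tamoxifen controls.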

[19] = Cell Viability - LYMP2-023 (AID 975);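 further: cellular ATP measured by luciferase luminescence as viability proxy; plate controls were DMSO only for no effect and 92 µM tetraoctylammonium bromide control for full effect; nearly all actives have a fitted effect of over 55% in size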
In short: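 Concentration-dependent drop in intracellular ATP measures acute cytotoxicity in a human lymphoblastoid line treated for 24 hours in complete culture medium. AC50 values are taken from Hill-equation fits of qHTS data.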

[20] = molecular target: Nuclear receptor ROR-gamma (Homo sapiens) (UniProt P51449); assay: qHTS assay for small molecule antagonists of the retinoid-related orphan receptor gamma (ROR-gamma) signaling pathway (AID 651802);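 further: CHO cells with doxycycline-induced ROR-gamma expression; luciferase reporter luminescence driven by ROR response element; on the % scale 0 is the no-effect control and ±100 the full control effect; nearly all actives have a fitted effect of over 60% in size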
In short: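 Antagonism is scored as a fall in luminescence from a RORE-luciferase reporter in CHO cells expressing ROR under a TET-inducible promoter, measured 16hr after doxycycline induction in the presence of compound.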

Cytochrome P450 3A4 (Homo sapiens), sequence (P08684 whole entry, looked up): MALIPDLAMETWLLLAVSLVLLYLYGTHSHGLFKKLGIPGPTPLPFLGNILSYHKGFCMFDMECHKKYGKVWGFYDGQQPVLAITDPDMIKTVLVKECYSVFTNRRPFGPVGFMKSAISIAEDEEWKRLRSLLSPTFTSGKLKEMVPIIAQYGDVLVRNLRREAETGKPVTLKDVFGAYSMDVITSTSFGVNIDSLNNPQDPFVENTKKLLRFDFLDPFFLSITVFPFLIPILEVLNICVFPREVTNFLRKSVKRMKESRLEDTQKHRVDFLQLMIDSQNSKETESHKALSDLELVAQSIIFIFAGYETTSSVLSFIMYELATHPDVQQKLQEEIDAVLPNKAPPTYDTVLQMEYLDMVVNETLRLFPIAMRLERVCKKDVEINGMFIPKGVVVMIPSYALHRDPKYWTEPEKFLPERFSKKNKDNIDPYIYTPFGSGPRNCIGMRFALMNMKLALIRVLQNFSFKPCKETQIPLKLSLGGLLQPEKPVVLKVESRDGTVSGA
Tumor necrosis factor (Homo sapiens), sequence (P01375 whole entry, looked up): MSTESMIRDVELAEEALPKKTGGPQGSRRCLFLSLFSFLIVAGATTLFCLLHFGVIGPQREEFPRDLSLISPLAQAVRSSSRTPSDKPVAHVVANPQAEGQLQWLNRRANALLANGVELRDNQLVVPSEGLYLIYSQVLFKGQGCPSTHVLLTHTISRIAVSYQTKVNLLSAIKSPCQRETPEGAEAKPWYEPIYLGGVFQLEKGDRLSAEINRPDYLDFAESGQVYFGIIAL
Nuclear receptor ROR-gamma (Homo sapiens), sequence (P51449 whole entry, looked up): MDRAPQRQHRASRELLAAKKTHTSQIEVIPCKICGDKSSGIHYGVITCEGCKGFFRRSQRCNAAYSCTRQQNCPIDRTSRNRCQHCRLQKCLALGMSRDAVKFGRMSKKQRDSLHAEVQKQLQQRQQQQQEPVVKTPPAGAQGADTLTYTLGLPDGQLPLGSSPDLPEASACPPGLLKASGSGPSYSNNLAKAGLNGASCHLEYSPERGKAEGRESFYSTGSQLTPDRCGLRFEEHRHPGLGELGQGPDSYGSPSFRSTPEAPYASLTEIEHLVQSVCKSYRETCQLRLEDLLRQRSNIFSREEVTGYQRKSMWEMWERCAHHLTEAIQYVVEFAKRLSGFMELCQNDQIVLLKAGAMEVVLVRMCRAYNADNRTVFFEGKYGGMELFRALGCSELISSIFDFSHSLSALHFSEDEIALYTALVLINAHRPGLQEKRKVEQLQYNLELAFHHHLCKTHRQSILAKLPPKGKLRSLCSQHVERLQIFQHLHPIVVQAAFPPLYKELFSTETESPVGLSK
Nuclear receptor subfamily 1 group I member 2 (Rattus norvegicus), sequence (Q9R1A7 whole entry, looked up): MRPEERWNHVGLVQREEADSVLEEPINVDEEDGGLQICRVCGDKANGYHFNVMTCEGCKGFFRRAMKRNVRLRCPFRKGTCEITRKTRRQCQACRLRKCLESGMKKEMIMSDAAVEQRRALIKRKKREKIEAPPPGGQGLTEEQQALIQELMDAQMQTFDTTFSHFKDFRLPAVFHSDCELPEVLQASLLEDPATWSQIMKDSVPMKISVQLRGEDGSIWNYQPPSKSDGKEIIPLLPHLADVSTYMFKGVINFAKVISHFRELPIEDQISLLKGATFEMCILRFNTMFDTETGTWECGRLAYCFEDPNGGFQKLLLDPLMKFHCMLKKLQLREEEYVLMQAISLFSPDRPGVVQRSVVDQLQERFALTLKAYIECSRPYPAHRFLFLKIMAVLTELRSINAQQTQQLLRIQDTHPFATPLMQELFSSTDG

Cc1ccc(N)c(C)c1
inactive: Potency [1] | Potency [2] | outcome [3] | outcome [4] | Potency [5] | Potency [6] | outcome [7] | outcome [8] | outcome [9] | Potency [10] | Potency [11] | Potency [12] | Potency [13] | Potency [14] | outcome [15] | activation [16] -0.367% | max response [17] -0.287%

COc1cc(-c2ccc(N)c(OC)c2)ccc1N
inactive: Potency [1] | outcome [4] | outcome [18] | Potency [5] | outcome [7] | outcome [8] | outcome [9] | Potency [10] | Potency [11] | Potency [19] | Potency [12] | Potency [20] | max response [17] 3.75% and 3.76% and 11%
active: Potency [6] 12.6 µM | Potency [13] 37.6 µM

BrC(Br)Br
inactive: Potency [1] | outcome [3] | outcome [4] | outcome [18] | Potency [5] | Potency [6] | outcome [7] | outcome [8] | outcome [9] | Potency [10] | Potency [11] | Potency [19] | Potency [12] | Potency [13] | Potency [14] | outcome [15] | activation [16] 2.01% | Potency [20] | max response [17] 0.0785%

ClCc1ccccn1
inactive: Potency [1] | Potency [2] | outcome [3] | outcome [4] | outcome [18] | Potency [5] | Potency [6] | outcome [7] | outcome [8] | outcome [9] | Potency [10] | Potency [11] | Potency [19] | Potency [12] | Potency [13] | Potency [14] | outcome [15] | activation [16] -0.85% and 1.26% | Potency [20] | max response [17] 2.99% and 8.15%

Cc1cc(-c2ccc(N)c(C)c2)ccc1N
inactive: Potency [1] | outcome [3] | outcome [4] | outcome [18] | Potency [5] | outcome [7] | outcome [8] | outcome [9] | Potency [10] | Potency [11] | Potency [12] | Potency [14] | Potency [20]

COC(=O)Nc1nc2ccccc2[nH]1
inactive: Potency [2] | outcome [3] | outcome [4] | outcome [18] | outcome [7] | outcome [8] | outcome [9] | Potency [10] | Potency [11] | Potency [19] | Potency [12] | Potency [13] | Potency [14] | outcome [15] | activation [16] 7.05% | Potency [20]
active: Potency [1] 7.94 µM

Clc1cccc2ccccc12
inactive: Potency [1] | outcome [3] | outcome [4] | Potency [5] | Potency [6] | outcome [8] | outcome [9] | Potency [10] | Potency [11] | Potency [19] | Potency [12] | Potency [13] | Potency [14] | outcome [15] | activation [16] -0.754% | Potency [20] | max response [17] 3.21%

Clc1ccc(Cl)c(Cl)c1
inactive: Potency [1] | Potency [2] | outcome [3] | outcome [4] | outcome [18] | Potency [5] | Potency [6] | outcome [7] | outcome [8] | outcome [9] | Potency [10] | Potency [11] | Potency [19] | Potency [12] | Potency [13] | Potency [14] | outcome [15] | activation [16] 0.0505% and 0.0105% | Potency [20] | max response [17] 1.05% and -0.643%

— PubChem BioAssay (NCATS)
